# Measurements: PubChem BioAssay (EPA / NIEHS)
# Activity calls are given as the source filed them. The calls were made as follows: active = hit-call score of the fitted dose curve at least 0.9, where 1 is the maximum; inconclusive = response in the unintended direction; inactive = score below 0.9.
# Test system: DIO2 (gene 1734)
# Assay: CCTE_GLTED_hDIO2: CCTE's human Deiodinase 2 (DIO2) Inhibition Assay, Great Lakes Toxicology and Ecology Division (GLTED) Lab (AID 2284050)
# Experimental: CCTE_GLTED_hDIO2 is a cell-free, single-readout assay designed to test the inhibitory activity of chemicals toward human iodothyronine Deiodinase type 2 (DIO2) enzyme. Enzyme is incubated in presence of test chemical for 3 hours during which uninhibited enzyme liberates free iodide from substrate. Free iodide is measured in a second step using the Sandell-Kolthoff method.CCTE_GLTED_hDIO2 is the assay component measured from the CCTE_GLTED_hDIO2 assay. It is designed to make measurements of enzyme activity, a form of enzyme reporter, as detected with absorbance signals by spectrophotometry.Data from the assay component CCTE_GLTED_hDIO2 was analyzed into 1 assay endpoint. This assay endpoint, CCTE_GLTED_hDIO2, was analyzed in the positive analysis fitting direction relative to DMSO as the negative control and baseline of activity. Using a type of enzyme reporter, loss-of-signal activity can be used to understand changes in the enzymatic activity as they relate to the gene DIO2. Furthermore, this assay endpoint can be referred to as a primary readout, because the performed assay has only produced 1 assay endpoint. To generalize the intended target to other relatable targets, this assay endpoint is annotated to the 'deiodinase' intended target family, where the subfamily is 'deiodinase Type 2'.
# Human deiodinase type 2 (hDIO2) assay, developed at Great Lakes Toxicology and Ecology Division (GLTED) within the EPA's Center for Computational Toxicology and Exposure (CCTE), is designed to test the chemicals' ability to inhibit DIO2. Assay is based on iodide release measured by the Sandell-Kolthoff method and is run in 96-well plate format with assay plates run in triplicate (n=3). The method used for the deiodinase assay was largely based on Renko et al. (2012, 2015). These works describe the utilization of the SK reaction to measure deiodinase-liberated iodide in a 96-well-plate format. The SK reaction is based on the reduction of the yellow-colored cerium IV to the non-colored cerium III by arsenic, with the rate of this reaction increased in the presence of iodide in a concentration-dependent manner (Sandell and Kolthoff, 1937). Iodinated test chemicals can interfere as competitive inhibitors, or if the stock chemical has contaminating free-iodide present. Other chemicals, e.g.: nitrite, iron, and thiocyanate can interfere with the Sandell-Kolthoff reaction (see Sandell and Kolthoff, 1937).
SMILES,AC50,outcome
CC(C)C1=CC2=CC[C@@H]3[C@](C)(CCC[C@@]3(C)C(=O)O)[C@H]2CC1,100 µM (active),
CC/C=C\C/C=C\C/C=C\CCCCCCCC(=O)O,21.2 µM (active),
O=C(C=Cc1ccccc1)OCc1ccccc1,14.6 µM (active),
O=S1(=O)OC(c2ccc(O)cc2)(c2ccc(O)cc2)c2ccccc21,100 µM (active),
Cc1ccc(N/N=c2\c(=O)cc/c(=N/Nc3ccc(S(=O)(=O)O)cc3)c2=O)c(C)c1,,inactive
CCCCCCCC/C=C\CCCCCCCC(=O)O,79.4 µM (active),
Oc1ccc(Cl)cc1Cc1cc(Cl)ccc1O,88.4 µM (active),
CCCCCCCC[N+](C)(CCCCCCCC)CCCCCCCC,20.6 µM (active),
O=S(=O)(O)c1ccccc1C=Cc1ccc(-c2ccc(C=Cc3ccccc3S(=O)(=O)O)cc2)cc1,,inactive
CCN(CCC#N)c1ccc(N=Nc2c(Cl)cc([N+](=O)[O-])cc2Cl)cc1,,inactive
CCCCC/C=C\C/C=C\CCCCCCCC(=O)OC,46 µM (active),
CCCCCCCC/C=C\CCCCCCCC(=O)OCCO,19.5 µM (active),
CC=C1CC2C=CC1C2 (centres undefined),100 µM (active),
CCCCCCCCCCCCCOP(=O)(O)O,80.5 µM (active),
